Measurements as given in PubChem BioAssay AID1259374 (The Scripps Research Institute Molecular Screening Center, 2018).
About 5,900 (0.91%) of roughly 650,000 compounds were called active. Shown is part of a subset that was picked to be rich in actives. A number with no mark means an inactive call. Rule as the data show it: active = inhibition above about 50%; inactive = the rest.

Biological target: Microphthalmia-associated transcription factor (Homo sapiens) (UniProt O75030)
Assay: MITF inhibitors, primary screen, biochemical, AlphaScreen, human (AID 1259374);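 also: 0% = vehicle wells with protein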
Conditions: AlphaScreen MITF homodimerization, bead proximity signal; at 2.6 µM; hits give high values

Microphthalmia-associated transcription factor (Homo sapiens), sequence (O75030 whole entry, looked up): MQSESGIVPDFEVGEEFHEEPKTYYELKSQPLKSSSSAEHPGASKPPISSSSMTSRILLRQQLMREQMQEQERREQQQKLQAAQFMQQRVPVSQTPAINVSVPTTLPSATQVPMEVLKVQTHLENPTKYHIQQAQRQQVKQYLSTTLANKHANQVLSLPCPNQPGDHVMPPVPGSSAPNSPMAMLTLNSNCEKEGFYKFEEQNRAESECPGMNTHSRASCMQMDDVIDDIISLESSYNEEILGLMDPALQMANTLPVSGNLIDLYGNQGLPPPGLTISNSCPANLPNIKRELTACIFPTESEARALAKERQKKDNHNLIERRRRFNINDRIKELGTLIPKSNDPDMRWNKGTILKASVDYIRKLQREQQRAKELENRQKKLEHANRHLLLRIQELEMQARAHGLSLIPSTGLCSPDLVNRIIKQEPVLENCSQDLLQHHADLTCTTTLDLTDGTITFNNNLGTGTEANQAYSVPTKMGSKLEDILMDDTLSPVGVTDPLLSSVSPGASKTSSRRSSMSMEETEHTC

SMILES | inhibition
COc1ccc(N(C(=O)Cc2nc(N)n[nH]2)C2(C(=O)Nc3ccccc3)CCCCC2)cc1 | -1.47%
COc1cccc(CN2CCC(C(=O)NC(C)(C)C)CC2)c1 | 18.9%
COc1ccc(OCCn2ccnc2C)cc1 | 57.2% (active)
Cc1cccc(CN2CCN(C3CCCCC3)CC2)c1 | 33.7%
COc1cc(-c2cc(C(N)=O)on2)ccc1O | 3.55%
Cc1ccc2nc3sc(C(=O)Nc4c[nH]c(=O)[nH]c4=O)c(N)c3cc2c1 | 0.86%
COC(=O)C1=C(O)/C(=C\c2ccccc2C(F)(F)F)N=C1C | 1.73%
N#Cc1ccc(OCC(=O)Nc2ccccc2Cl)cc1 | 12.2%
CCOC(=O)c1c(NC(=O)c2ccccc2Br)sc2c1CC(C)(C)NC2(C)C | 3.37%
CN(C)c1cccc(Nc2nccn3c(-c4cccc(Cl)c4)cnc23)c1 | -23.8%
COc1ccc(Cl)cc1-c1nc(SCC(=O)Nc2ccc([N+](=O)[O-])cc2C#N)n[nH]1 | 5.04%
CCOC(=O)c1[nH]c(COC(C)=O)c(CCC(=O)OC)c1C | -19.8%
O=C1CCc2ccc(OCc3ccccc3F)cc21 | 12.2%
c1ccc(CCCNc2nccc(Nc3ccncn3)n2)cc1 | 10.6%
COc1cc(CNCc2ccc3c(c2)OCO3)c([N+](=O)[O-])cc1OC | 6.83%
CCCS(=O)(=O)N1CCN(C(C)C)CC1 | 87.2% (active)
Cc1ccc(C2SCC(=O)N2c2ccc(C)cc2)cc1 (stereo not given) | 7.57%
O=C1N=C(N2CCCC2)S/C1=C/c1ccc(-c2ccccc2[N+](=O)[O-])o1 | 18.4%
CC(NC(=O)CN(C)S(=O)(=O)c1cccs1)c1ccccc1 (stereo not given) | -11.7%
O=C1NC(=S)N(c2ccccc2)C(=O)/C1=C/c1ccccc1 | 17.4%
O=C(O)CN1C(=O)/C(=C\c2ccc(O)c(Br)c2)SC1=S | 17.2%
CCN(C(=O)Cc1nc(N)n[nH]1)C1(C(=O)Nc2ccccc2)CCCCC1 | 68.5% (active)
O=S(=O)(c1ccc(C2Nc3ccc(Cl)cc3C3C=CCC32)cc1)N1CCOCC1 (stereo not given) | -9.39%
CN1CCN(c2ncnc3c2cnn3-c2ccc(Cl)c(Cl)c2)CC1 | 10.1%
c1ccc2cc(OCCOCCN3CCOCC3)ccc2c1 | 12.8%

SMILES | inhibition
c1cc2c(cc1CN1CCN(C3CCCC3)CC1)OCO2 | 62.8% (active)
Cc1ccc(S(=O)(=O)N/N=C/c2cccnc2)cc1[N+](=O)[O-] | -30.1%
CO[C@@H](C1CCCCC1)[C@@H](C)[C@H](OCc1cccc(Br)c1)[C@@H](C)CO | -6.84%
CC1(C)CC(=O)C2=C(C1)Nc1ccccc1N(C(=O)Cc1ccccc1)C2c1ccc(-c2ccc([N+](=O)[O-])cc2)o1 (stereo not given) | 65.2% (active)
O=C(CSc1nc(Nc2ccc(F)cc2)c2ccccc2n1)c1ccc(Cl)cc1 | 10.1%
O=C(Cc1cccs1)N/N=C\c1ccc(Cl)c(Cl)c1 | -9.59%
CCN(C(=O)Cc1nc(N)n[nH]1)C1(C(=O)Nc2ccc(C)cc2)CCCCC1 | 63% (active)
N#C/C(=C(/O)c1cc(-c2ccccc2)nc2ccccc12)c1nc2ccccc2[nH]1 | -0.49%
COc1cc(N2CCOCC2)ccc1Nc1cc(Nc2ccccc2C(N)=O)ccn1 | 21.1%
COc1ccc(Cn2nc(-c3ccncc3)oc2=O)cc1 | 3.66%
Cc1ccc(NC(=O)CN2CCN(c3ccccn3)CC2)cc1F | 8.15%
Cc1ccc2c(c1)-c1onc(C(=O)Nc3ccc(Cl)cn3)c1CO2 | 12.1%
CCCNC(=O)Cc1ccc(-n2c(=O)c3ccccc3n(CC(=O)NC3CCCCC3)c2=O)cc1 | -13.8%
CCN(CC(=O)NCc1ccc(Cl)cc1)Cn1nnc2ccccc21 | 85.1% (active)
O=C(c1ccccc1)c1ccc(OCC(O)CNCC2CCCO2)cc1 (stereo not given) | 12.1%
COc1ccc(Br)cc1CN1CCN(C(=O)c2cccnc2)CC1 | 88.2% (active)
COC(=O)c1cccc(NC(=O)c2ccccc2NS(=O)(=O)c2ccc(C)cc2)c1C | -6.07%
CN(C)CCN1C(=O)C(=O)/C(=C(\O)c2ccc(S(=O)(=O)N(C)C)cc2)C1c1ccc(C(C)(C)C)cc1 (stereo not given) | 13.9%
c1ccc(-c2nnc3sc(-c4ccc5c(c4)OCCO5)nn23)cc1 | -0.82%
O=C(Nc1ccc2c(c1)OCO2)C(c1ccccc1)N(Cc1ccccc1)Cc1ccccc1 (stereo not given) | 75.7% (active)
COc1ccc(C(=O)N2CCc3c(nc(C)[nH]c3=O)C2)cc1Cn1nc(C)cc1C | 4.03%
CC(=O)/C=C/c1oc2ccccc2c1-c1ccc(C)o1 | 21.6%
COc1ccccc1C1CN(Cc2ccc(NC(C)=O)s2)Cc2ccccc2O1 (stereo not given) | 1.08%
Fc1cccc(Cl)c1Cn1nnc(-c2ccncc2)n1 | 74% (active)
CCOC(=O)C(CCOc1cccc(CC)c1)C(=O)OCC | -23.7%

SMILES | inhibition
CCc1ccc(NC(=O)Nc2ccccc2)cc1 | 7.42%
CC(C)c1cc(Br)ccc1OCCOCCN1CCN(C)CC1 | -24.1%
CN(CCC(=O)O)Cc1cccc(Cl)c1 | 69.7% (active)
Cc1ccnc(NC(c2ccccc2Cl)c2ccc3cccnc3c2O)c1 (stereo not given) | 22.3%
Cc1ccc(OCCCNC2CCCC2)c(I)c1 | 29.7%
CCOCc1nnc(NC(=O)C2CC(=O)N(c3ccc(C)cc3)C2)s1 (stereo not given) | 9.92%
Cc1[nH]c(=O)[nH]c(=O)c1S(=O)(=O)N1CCC(Cc2ccccc2)CC1 | -4.65%
CC(=O)NC(CC(C)C)C(=O)NC(C(=O)OCc1ccccc1)C(C)C (stereo not given) | 11.1%
COc1ccccc1-c1nnc(SCCN2CCOCC2)n1C | 0.66%
CC(=O)N1CCN(C(=O)c2ccc(N3CC4CC(C3)c3cccc(=O)n3C4)c(NC(=O)c3cccnc3)c2)CC1 (stereo not given) | 60% (active)
COc1cccc(C(C)N(C)C(=O)c2cc(COc3ccc(C(C)=O)cc3)on2)c1 (stereo not given) | 11.1%
O=C1Nc2cc(C(=O)O)ccc2S/C1=C/c1ccccc1Cl | 2.94%
COc1ccc(S(=O)(=O)NCc2ccccc2OC)cc1Br | 9.71%
c1ccc(C(Sc2nnc(COc3ccc(C4CCCCC4)cc3)n2-c2ccccc2)c2ccccc2)cc1 | 15.4%
Cc1ccc(C(c2cc(Cl)c3cccnc3c2O)N2CCN(c3ccccn3)CC2)cc1 (stereo not given) | -1.76%
O=C(CNCc1ccc(F)cc1)Nc1ccc(N2CCCC2)cc1 | 53.1% (active)
COc1ccccc1N1CCN(S(=O)(=O)c2ccccc2[N+](=O)[O-])CC1 | -2.42%
Cc1ccc(C(=O)NNC(=O)C2Cc3ccccc3CN2C(=O)c2ccco2)cc1 (stereo not given) | 3.81%
CCc1ccc(NC(=O)CS(=O)CC(=O)NCCCc2ccccc2)cc1 (stereo not given) | 60.7% (active)
Cc1cc(OCCCN2CCN(Cc3ccccc3)CC2)ccc1[N+](=O)[O-] | 69.8% (active)
Cc1ccc(CN2CCOCC2)c(C)c1 | -2.63%
Cc1ccc(/C=C2/C(=O)N(C)C(=S)N(c3ccccc3)C2=O)s1 | 23.2%
O=C(NN1C(=O)c2ccccc2C1=O)c1cccc(F)c1 | 69.1% (active)
Cc1nc(NCCCN2CCOCC2)cc(-c2ccccn2)n1 | 12.2%
O=C(CN(Cc1ccccc1)S(=O)(=O)c1ccc(F)cc1)NCCc1ccccc1 | -7.64%

SMILES | inhibition
c1ccc(Oc2cccc(OCCCCn3cncn3)c2)cc1 | 73.8% (active)
O=C(Nc1cccc(NC(=O)c2ccc(S(=O)(=O)N3CCOCC3)cc2)c1)c1ccc(S(=O)(=O)N2CCOCC2)cc1 | -11.6%
CC(C)Oc1ccccc1/C=C(\C#N)C(=O)Nc1ccccc1 | -0.06%
Cc1ccc(OCCN2CCNCC2)c(Cl)c1 | 36.1%
O=C(c1ccccc1)N1CCN(CC(O)COc2cccc(Cl)c2)CC1 (stereo not given) | -18.1%
CCOC(=O)CSc1nc2ccc(Cl)cc2n2cnnc12 | -5.55%
COc1ccc(N(CC(=O)N2CCN(C)CC2)S(C)(=O)=O)cc1 | 13.7%
CC12CCOCC1C2C(=O)Nc1ccc(N=Nc2ccccc2)cc1 (stereo not given) | -6.59%
COc1ccccc1N1C(=O)c2ccc(C(=O)NN3C(=O)c4ccccc4C3=O)cc2C1=O | 11.1%
c1cc2c(cc1CN1CCN(C3CCCCC3)CC1)OCO2 | 60.9% (active)
CC1=CC(C)(C)N2C(=O)C(=O)c3cc(OC(=O)C(C)(C)C)cc1c32 | -9.06%
O=C(NCCO)/C(=C/c1ccco1)NC(=O)c1ccccc1 | 13.5%
CCCNCc1nc(-c2ccc(OC)c(OC)c2)no1 | 11.7%
Cc1ccc(C23CC4CC(CC(C(=O)NCC(=O)NN)(C4)C2)C3)cc1 | -4.06%
COc1cc(OC)c(OC)cc1CN1CCN(Cc2ccc(F)cc2)CC1 | 64% (active)
COc1cc(Nc2nc(Nc3cc(OC)c(OC)c(OC)c3)c3[nH]cnc3n2)cc(OC)c1OC | -7.41%
Cn1c(=O)n(Cc2cc3c(cc2Cl)OCO3)c2cccnc21 | 13.7%
CCOC(=O)N1CCN(Cc2cc(Br)c(OC)cc2OC)CC1 | 8.78%
COc1cccc(CN2CCC(C(=O)NCCc3ccccc3)CC2)c1 | 54.9% (active)
COc1cc(CN2CCOCC2)cc(OC)c1OC | 5.88%
O=S(=O)(c1ccc(-c2csc(N3N=C(c4cccs4)CC3c3ccc(F)cc3)n2)cc1)N1CCCCC1 (stereo not given) | 12%
O=C(CCN1C(=O)/C(=C\c2ccco2)SC1=S)Nc1cccc(C(=O)O)c1 | 2.65%
COc1cc(C(=O)N2CCCC2)c([N+](=O)[O-])cc1OC | 9.4%
CN(c1ccccc1)S(=O)(=O)c1ccc(C(=O)N2CCc3ccccc32)cc1 | -6.36%
COc1ccc(/C=C/c2cc[n+](C)cc2)c(OC)c1 | -10.4%
